The results in this text go back to PubChem BioAssay.

Assay [1] is described as follows: HepG2 liver cancer cell viability effects, profiling panel, resazurin fluorescence, 24 h, PK04 Diversity Set (AID 1172). To be noted: higher = more signal.
Assay [2] is described as follows: basal S. cerevisiae growth modulation, no modifier, primary screen, OD600, strain BY4716, 24 h, basal condition (AID 1173). The note with it: OD600, 24 h, higher = more signal, called active from +8 up or from −8 down.
Assay [3] is described as follows: MM1S myeloma cell viability, profiling panel, resazurin fluorescence, basal, 24 h, PK04 Diversity Set (AID 1174).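 Note: MM1S multiple myeloma cell line.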 The note with it: higher = more signal, called active from +8 up or from −8 down.
Assay [4] concerns the target Dihydroorotate dehydrogenase (quinone), mitochondrial (Plasmodium falciparum (isolate 3D7)) (UniProt Q08210). The experiment in a line: PfDHODH enzyme inhibitors, primary screen, biochemical, C-terminal His tag, absorbance 600 nm (AID 1175).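 Note: recombinant parasite enzyme with a five histidine tag at its C terminus.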 The note with it: DCIP absorbance 600 nm, higher = more signal, called active from +8 up or from −8 down.
Assay [5] can be described thus: P. aeruginosa biofilm formation inhibitors, primary screen, strain PAO1, LB-PBS medium, absorbance 600 nm (AID 1176). To be noted: P. aeruginosa PAO1 growth/biofilm, A600, 12 h; higher = more signal.
The nature of assay [6]: S. cerevisiae RM11-1a growth modifiers, primary screen, strain RM11-1a, OD600, basal, 24 h (AID 1177).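 Note: cultures grown under basal conditions with no added stressor.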 The note with it: OD600, 24 h, higher = more signal, called active from +8 up or from −8 down.
Assay [7] in a line: E. coli acrAB mutant growth effects, primary screen, E. coli filamentation inducers, strain DRC39, OD650, 24 h (AID 1178).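 Note: growth measured as culture turbidity by optical density at 650 nm.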 To be noted: higher = more signal, called active from +8 up or from −8 down.
Assay [8] in a line: E. coli acrAB mutant growth effects, primary screen, E. coli filamentation inducers, strain DRC39, OD650, 48 h (AID 1179).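 Note: screen aims at cell division blockers that make cells filament.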 The note with it: E. coli DRC39 delta-acrAB growth, higher = more signal, called active from +8 up or from −8 down.
Assay [9] can be described thus: RPMI8226 myeloma cell viability, profiling panel, resazurin fluorescence, basal, 24 h, PK04 Diversity Set (AID 1180).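 Note: RPMI8826 multiple myeloma cell line at 5000 cells per well.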 To be noted: higher = more signal.
In assay [10] the target is E3 ubiquitin-protein ligase XIAP (Homo sapiens) (UniProt P98170). Description: XIAP binders, primary screen, biophysical, small-molecule microarray, fluorescence 635 nm (AID 1181).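 Note: score merges 667 nm emission and signal to noise over triplicate slides.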 To be noted: small-molecule microarray binding, higher = more signal.
Assay [11] relates to XIP peptide (Xip251-270) binding. Description: small-molecule binders of XIP peptide, primary screen, biochemical, small-molecule microarray, fluorescence 635/667 nm, 0.1 µg/mL protein (AID 1182). To be noted: fluorescent protein binding, 635 nm, higher = more signal, called active from +8 up or from −8 down.
The next assay relates to XIP peptide (Xip251-270). The experiment in a line: small-molecule binders of XIP peptide, primary screen, biochemical, small-molecule microarray, fluorescence 635/667 nm, 0.5 µg/mL protein (AID 1183). To be noted: small-molecule microarray binding, fluorescence 635 nm; higher = more signal.
A short description of assay [12]: Plasmodium falciparum growth inhibition, primary screen, strain 3D7, DAPI fluorescence, 100 nL (AID 1184).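 Note: parasites grown inside human red blood cells in medium with human serum.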 To be noted: P. falciparum 3D7 growth, 3 d, higher = more signal.
Assay [13] addresses Homeobox protein Hox-A13 (Mus musculus) (UniProt Q62424). The experiment in a line: inhibitors of HoxA13-DNA binding, primary screen, biochemical, fluorescence polarization, labeled oligonucleotide (AID 1185). The note with it: 15 min, higher = more signal, called active from +8 up or from −8 down.
Assay [14] in a line: inhibitors of hydroxyurea-induced Chk1 phosphorylation, primary screen, imaging, HeLa, phospho-Chk1 antibody, percent positive cells (AID 1186). To be noted: hydroxyurea-induced phospho-Chk1 immunofluorescence imaging, higher = more signal.
The nature of assay [15]: inhibitors of hydroxyurea-induced Chk1 phosphorylation, primary screen, imaging, HeLa, phospho-Chk1 nuclear intensity (AID 1187). The note with it: hydroxyurea-induced phospho-Chk1 immunofluorescence imaging, higher = more signal.

Structures are written as SMILES. Activity calls are given as the source filed them. Unless noted, the rule behind the calls is not given here.

E3 ubiquitin-protein ligase XIAP (Homo sapiens), sequence (P98170 whole entry, looked up): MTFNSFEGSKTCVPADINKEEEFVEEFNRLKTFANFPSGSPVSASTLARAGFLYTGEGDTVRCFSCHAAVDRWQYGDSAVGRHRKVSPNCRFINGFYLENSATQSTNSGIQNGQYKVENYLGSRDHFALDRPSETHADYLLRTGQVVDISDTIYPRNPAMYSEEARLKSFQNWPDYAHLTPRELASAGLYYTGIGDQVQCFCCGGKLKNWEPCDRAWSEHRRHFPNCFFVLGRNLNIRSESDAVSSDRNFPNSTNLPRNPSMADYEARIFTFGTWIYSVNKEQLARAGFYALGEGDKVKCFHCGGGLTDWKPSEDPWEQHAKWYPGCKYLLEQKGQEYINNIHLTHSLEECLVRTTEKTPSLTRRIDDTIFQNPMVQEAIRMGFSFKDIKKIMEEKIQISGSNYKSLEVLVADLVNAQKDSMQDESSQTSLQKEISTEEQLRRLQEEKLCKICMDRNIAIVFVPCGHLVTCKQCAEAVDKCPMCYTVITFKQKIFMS
Homeobox protein Hox-A13 (Mus musculus), sequence (Q62424 whole entry, looked up): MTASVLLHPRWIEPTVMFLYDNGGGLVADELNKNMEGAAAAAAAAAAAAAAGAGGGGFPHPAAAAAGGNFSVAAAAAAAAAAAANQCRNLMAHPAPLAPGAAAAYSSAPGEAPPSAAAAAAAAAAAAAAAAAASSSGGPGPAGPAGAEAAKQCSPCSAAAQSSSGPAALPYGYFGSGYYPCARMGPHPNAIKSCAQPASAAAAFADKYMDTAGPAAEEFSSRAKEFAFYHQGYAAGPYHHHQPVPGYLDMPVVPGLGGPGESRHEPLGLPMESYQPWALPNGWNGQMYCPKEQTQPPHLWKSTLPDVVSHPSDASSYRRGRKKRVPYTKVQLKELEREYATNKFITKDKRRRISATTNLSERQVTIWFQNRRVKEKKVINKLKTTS
Dihydroorotate dehydrogenase (quinone), mitochondrial (Plasmodium falciparum (isolate 3D7)), sequence (Q08210 whole entry, looked up): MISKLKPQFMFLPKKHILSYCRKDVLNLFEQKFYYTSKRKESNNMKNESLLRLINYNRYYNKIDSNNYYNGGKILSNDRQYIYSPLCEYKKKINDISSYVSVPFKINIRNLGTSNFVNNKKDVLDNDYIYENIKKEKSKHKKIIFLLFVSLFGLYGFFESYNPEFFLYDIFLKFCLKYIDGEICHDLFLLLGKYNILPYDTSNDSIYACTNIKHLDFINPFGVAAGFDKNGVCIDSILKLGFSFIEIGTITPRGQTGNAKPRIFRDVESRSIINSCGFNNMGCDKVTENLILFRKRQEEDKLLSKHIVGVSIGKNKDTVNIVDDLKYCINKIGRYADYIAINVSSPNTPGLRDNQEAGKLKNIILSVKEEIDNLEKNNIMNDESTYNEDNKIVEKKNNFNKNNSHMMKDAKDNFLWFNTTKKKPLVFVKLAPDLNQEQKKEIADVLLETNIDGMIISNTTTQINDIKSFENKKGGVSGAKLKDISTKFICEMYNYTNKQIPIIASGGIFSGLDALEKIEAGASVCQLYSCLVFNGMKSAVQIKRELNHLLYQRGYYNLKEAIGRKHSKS

Regarding `COC(=O)[C@@]1(Cc2ccccc2)[C@H]2c3cc(C(=O)N(C)C)n(Cc4ccc(O)c(OC)c4)c3C[C@H]2CN1C(=O)c1ccccc1`, the z-score in assay [1] is 0.563; in assay [2], 1.12 (inactive); in assay [3], 0.301 (inactive); in assay [5] it was 1.47 (inactive); in [6] it was 0.458 (inactive); in assay [7], -0.846 (inactive). The z-score is 0.202 (inactive) in assay [8]; -1.24 in assay [9]; -1.55 in assay [12]; -5.2 (inactive) in [13]; 0.197 (inactive) in [14]; -0.0257 (inactive) in [15]. For the same compound, the composite z-score is -2.88 (inactive) in assay [4], 0.0422 in assay [10], 0.332 (inactive) in [11] and 0.664 in the assay with XIP peptide (Xip251-270).

With `CN(C)C(=O)[C@@]1(CCC(=O)OC(C)(C)C)COC(c2ccc(OCCCO)cc2)=N1`, the z-score is 0.791 in assay [1]; -0.874 (inactive) in assay [2]; 0.265 (inactive) in [3]; -0.512 (inactive) in assay [5]; -0.0602 (inactive) in assay [6]; 0.115 (inactive) in assay [7]. In addition, the z-score in assay [8] is 0.465 (inactive); in [9], -0.195; in assay [12], 0.388; in assay [13] it was -3.81 (inactive); in assay [14], -0.0526 (inactive); in assay [15] it was 0.337 (inactive). Besides, the composite z-score in assay [4] was -0.883 (inactive); in assay [10] it was -0.0559; in assay [11], 0.9 (inactive); with XIP peptide (Xip251-270) it was 0.846.

Consider `O=C1C2C=CC(C(O)c3ccc(Br)cc3)N(Nc3ccccc3)C2C(=O)N1c1ccccc1` (stereo unspecified), for which the z-score in [1] is -0.69; in assay [2], -3.48 (inactive); in assay [3] it was -1.95 (inactive); in assay [5], 1.22 (inactive); in assay [6] it was 0.501 (inactive); in assay [7], -0.387 (inactive). For the same compound, the z-score in assay [8] is -0.604 (inactive); in assay [9], -1.48; in assay [12], -0.18; in [13], -3.62 (inactive); in [14], 0.348 (inactive); in assay [15], 0.453 (inactive). The composite z-score was 1.02 (inactive) in [4], 0.184 in assay [10], 0.65 (inactive) in assay [11] and 0.324 in the assay with XIP peptide (Xip251-270).

Consider `Cc1ccc(C(C)CC(O)C2C=CC3C(=O)N(Cc4ccccc4)C(=O)C3N2n2cnnc2)o1` (stereo unspecified), for which the z-score in assay [1] was -1.13; in assay [2], -9.36 (active); in assay [3] it was -0.817 (inactive); in [5], 0.368 (inactive); in [6] it was -1.4 (inactive); in [7], -1.46 (inactive). Moreover, the z-score in assay [8] was -1.22 (inactive); in assay [9] it was -0.841; in [12], -0.981; in assay [13] it was -2.57 (inactive); in assay [14] it was 0.0591 (inactive); in assay [15], -0.208 (inactive). Further, the composite z-score is -0.101 (inactive) in assay [4], 0.263 in assay [10], 0.831 (inactive) in assay [11] and 0.731 in the assay with XIP peptide (Xip251-270).

For the compound `C[N+](C)(C)CCCC[C@@H]1NC(=O)[C@@H]2C[C@H](C(=O)O)[C@H](c3cccc(OCCO)c3)N2C1=O`, the z-score is 0.72 in assay [1]; -0.219 (inactive) in assay [2]; 0.838 (inactive) in assay [3]; -0.351 (inactive) in assay [5]; -0.126 (inactive) in assay [6]; 1.13 (inactive) in [7]. The z-score in assay [8] was 1.36 (inactive); in assay [9] it was 0.826; in assay [12], -0.0179; in assay [13] it was -3.69 (inactive); in [14], 0.153 (inactive); in assay [15], 0.16 (inactive). The composite z-score in [4] is 0.284 (inactive); in assay [10] it was -0.131; in assay [11], 1.36 (inactive); in the assay with XIP peptide (Xip251-270), 0.246.

Take `CCCCCCC#C[Si](O[C@H](c1ccccc1)c1cn(Cc2cccc(Cl)c2)nn1)(C(C)C)C(C)C`: the z-score was 0.809 in assay [1]; -0.419 (inactive) in assay [2]; 1.31 (inactive) in [3]; 0.101 (inactive) in assay [5]; 0.738 (inactive) in [6]; 0.804 (inactive) in assay [7]. The z-score in assay [8] is 1.19 (inactive); in assay [9], 2.01; in assay [12], -0.464; in [13], 1.16 (inactive); in assay [14], -0.195 (inactive); in assay [15], -0.272 (inactive). For the same compound, the composite z-score was -0.0872 (inactive) in assay [4], -0.0447 in assay [10], -0.301 (inactive) in assay [11] and 0.0372 with XIP peptide (Xip251-270).
